# The panel holds about 79,000 compounds, 15% with a hit somewhere; the sample as a whole holds those more often. Values without a mark were called inactive. Active and inactive are the calls of the source. No stated cut-off is given here; in the data, active means growth inhibition above about 70%; inactive means the rest.
# Assays:
# [1] = NCI Yeast Anticancer Drug Screen. Data for the rad50 strain (AID 155);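 further: 0% = growth of vehicle-only cultures of the same strain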; settings: S. cerevisiae rad50 strain growth inhibition; at 50.0 µM; active compounds read high
# Outline: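 Readout: growth inhibition relative to vehicle-treated cultures. Compound exposure was carried out in a genetically defined yeast strain deficient in DNA damage repair.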
# [2] = NCI Yeast Anticancer Drug Screen. Data for the mec2-1 strain (AID 157); settings: S. cerevisiae mec2-1 strain, at 50.0 µM, active compounds read high
# Outline: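 Test agents were screened against the mec2-1 yeast strain, with defined DNA repair or cell cycle alteration. Growth was scored as inhibition against vehicle-only controls.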
# [3] = NCI Yeast Anticancer Drug Screen. Data for the sgs1 mgt1 strain (AID 161);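 further: 0% = growth of cultures given vehicle only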; settings: S. cerevisiae sgs1 mgt1 strain, at 50.0 µM, active compounds read high
# Outline: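 Inhibition of yeast growth, normalised to vehicle-treated controls, is reported for a strain bearing genetic alterations in DNA damage repair.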
# [4] = NCI Yeast Anticancer Drug Screen. Data for the cln2 rad14 strain (AID 165);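 further: 0% = growth equal to vehicle treated cultures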; settings: S. cerevisiae cln2 rad14 strain, at 50.0 µM, active compounds read high
# Outline: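 Growth of compound-exposed yeast (cln2 rad14 genotype) measured and expressed as inhibition relative to vehicle.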
# [5] = NCI Yeast Anticancer Drug Screen. Data for the bub3 strain (AID 167); settings: S. cerevisiae bub3 mutant strain, at 50.0 µM, active compounds read high
# Outline: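 Readout: yeast growth inhibition, expressed relative to vehicle-only wells. The test organism is a mutant strain from a panel with lesions in DNA repair or checkpoint genes.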
# [6] = NCI Yeast Anticancer Drug Screen. Data for the mlh1 rad18 strain (AID 175); settings: S. cerevisiae mlh1 rad18 strain growth inhibition; at 50.0 µM; active compounds read high
# Outline: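 In this whole-cell yeast screen, a strain with altered DNA damage repair is challenged with compound, and its growth is measured against matched vehicle-treated controls.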
SMILES,growth inhibition [1],growth inhibition [2],growth inhibition [3],growth inhibition [4],growth inhibition [5],growth inhibition [6]
O=C1C=C(c2ccccc2)C(c2ccccc2)=C1,23.6%,2.8%,-5.2%,30.1%,-5.6%,11.1%
CN(CCOc1ccccc1)Cc1ccccc1,33.1%,7.15%,50.7%,31.3%,40.1%,34.4%
Cc1noc2c1C(=O)CCC2,-3.3%,-5.45%,17.8%,11.2%,21.2%,7.05%
OCCCCC(c1ccc(O)cc1)c1ccc(O)cc1,17%,-52.3%,8.8%,25.1%,-18.9%,-14.7%
Nc1cc(C(Br)(Br)Br)nc2ccccc12,17.4%,7.45%,16.8%,-0.2%,-11%,31.8%
COC(=O)c1ccc(C(=O)OC)nc1,-7.45%,-2.1%,-0.2%,-36.6%,-25.6%,-3.55%
Nc1cccc(-c2nc3ncnc(N)c3[nH]2)c1,8.6%,-2.15%,-5.5%,-46.9%,-18.5%,-11.2%
CC(C)c1cc2c(O)c(c1)Cc1cc(C(C)C)cc(c1O)Cc1cc(C(C)C)cc(c1O)Cc1cc(C(C)C)cc(c1O)Cc1cc(C(C)C)cc(c1O)Cc1cc(C(C)C)cc(c1O)C2,-21.1%,-0.85%,-14.8%,14.6%,3.55%,-24.1%
CCC(=O)OCC1OC(Oc2ccc(N=Nc3ccccc3)cc2)C(OC(=O)CC)C(OC(=O)CC)C1OC(=O)CC (stereo unspecified),18.9%,3.4%,34%,1.35%,12.9%,28.2%
O=C(N/N=C/c1ccccc1)c1c(-c2cccnc2)cnc2ccccc12,-12.8%,-9.3%,-10.6%,10.9%,12.3%,14.3%
Cc1ccc(C(=O)Nc2ccc3c(c2)Cc2ccccc2-3)cc1,-19.3%,-23.6%,-7.45%,-5%,-20.6%,-10.8%
CNc1nc(Cl)cc2nc(Cl)cn12,-2.15%,15.8%,-18.6%,-12.1%,8.3%,4.55%
COc1ccccc1C1OC2=C(Nc3ccc([N+](=O)[O-])cc3N2)C1=O (stereo unspecified),12.2%,10.4%,27.9%,16.6%,16.9%,28.1%
Cc1cc(C)c(SSc2c(C)cc(C)cc2C)c(C)c1,-7.8%,-8.65%,-3.9%,-15.6%,7.6%,-1.6%
O=C(Nn1c(=S)[nH][nH]c1=S)c1ccccc1,17.1%,-4.05%,-2.35%,-12.2%,-14.5%,21.4%
Cc1ccc(S(=O)(=O)N(CCOc2c3occc3cc3ccc(=O)oc23)CCN(CCN(CCOc2c3occc3cc3ccc(=O)oc23)S(=O)(=O)c2ccc(C)cc2)S(=O)(=O)c2ccc(C)cc2)cc1,-10.2%,-11.7%,-14.4%,-31.6%,-21.1%,-6.8%
C=Cc1c2[n-]c(c1C)/C=c1\[n-]/c(c(C)c1C=C)=C\c1[n-]c(c(CCC(=O)O)c1C)/C=c1\[n-]/c(c(C)c1CCC(=O)O)=C\2.[Co],14.8%,54.9%,53.6%,-2.05%,19.2%,59.9%
O=C(CSCC(=O)c1ccc([N+](=O)[O-])cc1)c1ccc([N+](=O)[O-])cc1,-19.4%,-29.6%,9.85%,-0.65%,-20.1%,-5%
CCNC(=O)NC(=O)C(C)(C)Oc1ccc(Cl)cc1,-8.4%,10.4%,7.4%,12.5%,12.4%,18.8%
CCN(CC)C1=CC(=O)C(N(CC)CC)=CC1=O,1.25%,0.15%,-7%,-4.5%,13.1%,2.35%
Cc1ccc(S(=O)(=O)N2CC(O)C=Cc3ccccc32)cc1 (stereo unspecified),5.4%,-3.1%,-4.45%,17.5%,5.15%,9.85%

SMILES,growth inhibition [1],growth inhibition [2],growth inhibition [3],growth inhibition [4],growth inhibition [5],growth inhibition [6]
O=Cc1ccnc2c(Cl)cccc12,16.4%,22.8%,-1.1%,15.1%,6.3%,18%
CCOC(=O)CCC1(C(=O)OCC)CCCCC1=O (stereo unspecified),-16.9%,-20.4%,-48.5%,-16.9%,-25.4%,-23.1%
CCOC(=O)C(C(=O)OCC)C(=O)c1cc(OC)c(OC)c(OC)c1,4.55%,10.6%,-1.35%,7.35%,2.55%,6.5%
O=C1C(Cc2ccccc2)C(=O)N2c3ccccc3C=CC2N1c1ccccc1 (stereo unspecified),13.2%,13.7%,4.6%,0.55%,-10%,8.45%
O=C(NC/C=C/Br)NC1CCNc2ccccc21 (stereo unspecified),-14.2%,-27.4%,22.1%,28.6%,20.2%,23%
O=[N+]([O-])C(CO)(CO)c1ccccc1,25.3%,2.4%,6%,18.8%,3.55%,15.7%
Fc1ccc(NC(=S)NCCN2CCCC2)cc1,3.9%,34.2%,8.1%,3.75%,12.8%,-4.3%
CCC/C=N/NC(=O)c1ccc(OC)cc1,-2.45%,-15.8%,-6.85%,-46.9%,5.85%,-4.7%
CNC(=O)Nc1cc(C)ccc1Cl,-0.9%,-6.05%,-8.55%,-70%,1.15%,-6.7%
COC(=O)c1nnn(-c2ccccc2C(C)C)c1C(=O)c1ccccc1,7%,-8.85%,-0.9%,-5.75%,-21.4%,24.5%
CCCCCC/C=C/C(N)=O,5.75%,5.6%,-7.8%,12.1%,-20.2%,8.35%
Cc1ccc(O)c(C(=O)C[n+]2ccccc2)c1,-12.8%,-9.65%,-1.25%,1.2%,0.1%,-0.55%
COc1ccc(-n2c(=O)c(N=Nc3ccccc3)c(O)n(-c3ccccc3OC)c2=S)cc1,39.5%,-13.6%,40.5%,-13.7%,8.95%,15.3%
c1ccc2[nH]c(CN3CCCCC3)cc2c1,7.15%,-10.1%,-8.95%,-18.8%,-13.2%,11.8%
COc1cc(/C=C/c2ccccn2)oc(=O)c1,5.2%,-6.7%,-2.05%,-14.3%,-12.1%,7.9%
CS(=O)(=O)OCc1nnn(-c2ccccc2)c1COS(C)(=O)=O,7.2%,-9.1%,-3.5%,-40.5%,11.5%,-11.7%
COc1ccc(N=C(N)N2CCCc3ccccc32)cc1,-5.25%,17.9%,0.55%,-84.9%,1.4%,0.4%
C=C1C(=O)OC2/C=C(/CO)C3(O)CC(O)C(C)(CC(OC(=O)/C(C)=C/C)C12)O3 (stereo unspecified),7.2%,-13.9%,14.9%,17.4%,0.85%,-27.2%
C/C(=N/N)c1sc(-c2nc(C)c(/C(C)=N\N)s2)nc1C,32.9%,-31.1%,-26.9%,-16%,-18.1%,-11.3%
CC(=O)Oc1ccc2c(c1)CC[C@@H]1C2[C@@H](O[N+](=O)[O-])C[C@@]2(C)C1CC[C@@H]2O (stereo partly specified),25.5%,43.3%,77.2% (active),62%,31.9%,57.8%
